Many of the other results were omitted from the sample, so hits are more common in it than they were.
Tg IFNy HTS: blocks Toxoplasma gondii growth in the presence of IFN-gamma; Toxoplasma gondii growth in IFN-gamma-treated host cells; active compounds read low; activity change, negative = inhibition, % (test concentration not listed); 69,000 tested, 3.8% active; AID 1259416; in the data active = activity change below about -70%, passing the limit was not always enough;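 note: host cells are HeLa cells infected with Toxoplasma gondii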
A number is an active result; 0 = inactive; ! = not confirmed by another sample.

SMILES	Tg IFNy HTS
Cc1cc(C(F)(F)F)nn1CC(=O)Nc1sc2c(c1C#N)CCCCC2	0
Cc1ccc(Nc2nc(C(=O)Nc3ccccc3Br)nc3ccccc23)cc1	0
CCc1noc(-c2c(O)c3ccccc3n(CC)c2=O)n1	0
C[C@H](CO)N1C[C@H](C)[C@H](CN(C)S(=O)(=O)c2ccc(Cl)cc2)OCCCC[C@H](C)Oc2ccc(NC(=O)Nc3ccc(C(F)(F)F)cc3)cc2C1=O	0
COc1ccc2[nH]c(=O)c3c(c2c1)OC(C)(C)C=C3	-83
COc1ccc(CCNC(=O)COc2ccc(Cl)cc2Cl)cc1OC	0
COc1ccc(S(=O)(=O)N2CCc3nc(-c4cccc(OC)c4)sc3C2)cc1	0
OC(CCCN1CCC(O)(c2ccc(Cl)cc2)CC1)c1ccc(F)cc1 (configuration not stated)	0
OCCN1CCN(CCCN2c3ccccc3Sc3ccc(Cl)cc32)CC1	-100!
CN1C2CCC1CC(OC(=O)c1c[nH]c3ccccc13)C2 (configuration not stated)	0
COc1cccc(CCn2ccnc2-c2nccn2C)c1	0
Cc1ccc2[nH]cc(-c3ccc(NCCO)nn3)c2c1	0
O=S(=O)(NCc1ccccc1)NC[C@H]1CCc2ccccc2O1	0
CCN1c2cc(C)ccc2-n2cccc2C12CCN(S(=O)(=O)c1c(C)noc1C)CC2	0
C=Cn1cc(CN(Cc2cccnc2)Cc2ccccc2F)c(C)n1	0
Cc1c(CN2CCCC(c3nc4ccccc4n3C)C2)c(-c2ccccc2)nn1C (configuration not stated)	0
COc1ccc(-c2nc3c(s2)CN(S(=O)(=O)c2cc(C)cc(C)c2)CC3)cc1OC	-125
c1ccc(C2CCCN(Cc3cc4n(n3)CCNC4)CC2)cc1 (configuration not stated)	0
C[C@@H]1CCCCO[C@H](CN(C)S(=O)(=O)c2ccc(Cl)cc2)[C@@H](C)CN([C@H](C)CO)C(=O)c2cc(NC(=O)Nc3ccc(C(F)(F)F)cc3)ccc2O1	0
COC(=O)c1c(NC(=O)C(C)C)sc2c1C(C(=O)OC)CC2 (configuration not stated)	-94
O=C(NCc1ccc(F)cc1F)c1cc(-c2cnc(-c3cccnc3)nc2)cn1CC1CC1	0
CCC(=O)N1CCC(C)(C(=O)NCc2ccc(F)cc2F)CC1	0
Cc1ccc(C)c(-c2coc(-c3ccc(NC(=O)c4ccc(Br)o4)cc3)n2)c1	0
Cc1cccc(C(=O)N2CCC3(CC2)Nc2ccc(Cl)cc2-n2cccc23)c1	0
COc1ccc(C(=O)NCCc2sc(-c3ccc(F)cc3)nc2C)cc1	0
SMILES	Tg IFNy HTS
Nc1nc(=S)c2[nH]cnc2[nH]1	-87
C[C@@H]1CN(CC2CCOCC2)CC[C@]12CCC(C(=O)NCC1CC1)O2 (some centres not stated)	0
COc1ncccc1CN1CCN(c2cncc(C(N)=O)n2)CC1	0
COc1ccc(N2CCN(C(=O)c3cc4cccnc4n(Cc4ccccc4)c3=O)CC2)cc1	0
COc1ccc([C@@H]2CC(=O)c3c(O)cc(O[C@@H]4O[C@H](CO[C@@H]5O[C@@H](C)[C@H](O)[C@@H](O)[C@H]5O)[C@@H](O)[C@H](O)[C@H]4O)cc3O2)cc1O	0
CCN(CCOc1cccc(C)c1)C(=O)c1ccc2nc(C)[nH]c2c1	0
CC(NS(=O)(=O)c1ccc2c(c1)n(C)c(=O)n2C)c1nc2ccccc2s1 (configuration not stated)	0
CCC(=O)N1CCCC(C2C(=O)Nc3ccccc32)C1 (configuration not stated)	0
CC1=C(C(=O)NCc2ccccc2Cl)C2(CCN(S(C)(=O)=O)CC2)OC1=O	0
COc1ccc(CN2CCc3nc(SCc4nc(-c5ccccc5)oc4C)[nH]c(=O)c3C2)cc1	0
Nc1c(-c2nnc(-c3ccccc3)o2)sc2nc(-c3ccccc3)cc(-c3ccccc3)c12	-87
CCc1ccccc1S(=O)(=O)N1CCc2nc(-c3cccc(OC)c3)sc2C1	-91
COc1cccc(CC(=O)Nc2ccc(-c3nc(Cn4nc(C)cc4C)c(C)o3)cc2)c1	-84.8
Cc1occc1C(=O)N1CCOCC2(CCN(c3ncccn3)C2)C1 (configuration not stated)	0
Cc1ccc(-c2cc(C(F)(F)F)nn2-c2ccc(S(N)(=O)=O)cc2)cc1	0
COc1ccc(Cn2nnnc2CN2CCN(c3ccc(F)cc3)CC2)cc1	0
CCn1c(C2CCCN(C(=O)c3cc(C(F)(F)F)[nH]n3)C2)nn(C)c1=O (configuration not stated)	0
Cc1cc(C)n(S(=O)(=O)c2ccccc2)n1	0
COC1CCC(C(=O)n2nc(N)c3c(C(F)(F)F)cc(C)nc32)CC1 (configuration not stated)	0
COc1ccc(S(=O)(=O)N2CCc3nc(-c4ccc(C)cc4)sc3C2)cc1OC	0
O=C(Nc1cccc(Cl)c1)N[C@H]1CC[C@@H](CCn2cc(Cc3ccccc3)nn2)O[C@@H]1CO	0
Cn1cnc(S(=O)(=O)N2CCCC(N)CC2)c1 (configuration not stated)	0
CCCc1nnc(C(=O)N2[C@@H]3CC[C@H]2CN(C)CC3)o1	0
CCCCc1c(C)[nH]c2ccccc2c1=O	-99
CC(C)O[C@H]1CN(C(=O)c2cc(Cn3ccc4ccccc43)[nH]n2)C[C@@H]1O	0
SMILES	Tg IFNy HTS
Cc1ccc(-c2nc3c(s2)CN(S(=O)(=O)c2cccc(Cl)c2C)CC3)cc1	-76
COc1ccc2nc(CCN(C)C(=O)C3CC4(CCNCC4)CN3)[nH]c2c1 (configuration not stated)	0
NC(=O)C1Cn2ccnc2C2(CCN(C(=O)c3ccccn3)CC2)O1 (configuration not stated)	0
Fc1cccc(CSc2nc(NC3CCCCC3)c3ccccc3n2)c1	-76
NC(=O)c1sc2ccccc2c1C1CCC(CNC(=O)Cn2nnc3ccccc32)CC1 (configuration not stated)	0
CCOc1nc(Nc2ccc(C(C)C)cc2)nc(NC2CCCCC2)n1	-87
NC(=O)C(c1ccccc1)C1CCCC1 (configuration not stated)	0
O=C(Nc1cccnc1)c1cc(-c2cnc(N3CCCC3)nc2)cn1CC1CC1	0
O=C(Nc1cccnc1)c1cc(-c2cnc(-c3ccccc3)nc2)cn1CC1CC1	-77.5
CC(C)CN1CCS(=O)(=O)[C@H]2CCN(C(=O)Nc3ccccc3)CC[C@@H]21	0
FC(F)(F)c1ccc2nc(SCc3cc(Cl)cc4c3OCOC4)[nH]c2c1	-81
COc1cccc(C(=O)Nc2ccc(-c3nc(Cn4cccn4)c(C)o3)cc2)c1	-99
Cc1oc(-c2ccccc2)nc1CSc1nc2c(c(=O)[nH]1)CN(Cc1ccccc1)CC2	0
Cc1nnc(-c2ccccc2-c2ccc(-c3ccn[nH]3)cc2)o1	0
CCOc1ccccc1NC(=O)c1nnn(Cc2nc(-c3ccc(OC(C)C)cc3)oc2C)c1C	0
O=C(Cc1cccs1)N1CCc2c([nH]c3ccccc23)C1c1ccc(F)cc1 (configuration not stated)	0
O=C(c1cccs1)N1CCCn2c(nc(Cn3ccnc3)cc2=O)C1	0
O=C1C[C@@H](c2ccccc2)Oc2cc(O)cc(O)c21	0
Cc1nn(CC(C)C(=O)Nc2ncc(Cc3ccccc3F)s2)c(C)c1C (configuration not stated)	0
COc1ccc(Cl)cc1NC(=O)CN1CCC2(CC1)N=C(c1cccc(F)c1)C(=O)N2	0
COc1cccc(-n2c(=O)c(C(=O)Nc3ccc(C)cc3)c(O)c3cccnc32)c1	0
O=C(c1ccccc1)n1ccc(-c2cccs2)n1	0
O=c1n(Cc2ccncc2)nc(C(F)(F)F)c2cccn12	0
Cc1cc(C)cc(Nc2nc(-c3nnc(-c4ccccc4)o3)nc3ccccc23)c1	0
CC(C)Oc1ccc(-c2cnc3c(-c4ccnc5ccccc45)cnn3c2)cc1	-75.7
NC(=O)C1Cn2ccnc2C2(CCN(C(=O)NC3CCCC3)CC2)O1 (configuration not stated)	0
O=C(NCc1ccc2c(c1)OCO2)c1cn2c(n1)CCCC2	0
